SENP8 block-1: blocks the human protease SENP8; purified SENP8, Z-RLRGG-aminoluciferin cleavage, luminescence; inhibition, % at 10 µM; 1.2% of 330,000 active; AID 2540; in the data active = inhibition above about 50%
SENP8 block-2: SENP8 (human) protease inhibition; recombinant SENP8, Nedd8 substrate fluorescence; AID 602440; inhibition, % at 20 µM; Q96LD8; 0.64% of 360,000 active; in the data active = inhibition mostly above about 40%, no sharp cut-off; inactive = mostly below about 27%
SENP6 inh: blocks the human protease SENP6; Recombinant SENP6 catalytic domain, aminoluciferin luminescence; 1.8% of 330,000 active; inhibition, % at 10 µM;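 active = inhibition above about 50% at the single tested dose, limit read from the data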;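 also: plate controls were DMSO wells with enzyme for no effect and DMSO wells lacking enzyme for full effect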
AHR act: human AHR activation | AHR-responsive luciferase reporter cells, luminescence | activation, % at 5 µM | 2.5% of 320,000 active; in the data active = activation above about 47%;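 also: 0% = vehicle wells and 100% = reference agonist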
Target sequence (P35869 whole entry, looked up): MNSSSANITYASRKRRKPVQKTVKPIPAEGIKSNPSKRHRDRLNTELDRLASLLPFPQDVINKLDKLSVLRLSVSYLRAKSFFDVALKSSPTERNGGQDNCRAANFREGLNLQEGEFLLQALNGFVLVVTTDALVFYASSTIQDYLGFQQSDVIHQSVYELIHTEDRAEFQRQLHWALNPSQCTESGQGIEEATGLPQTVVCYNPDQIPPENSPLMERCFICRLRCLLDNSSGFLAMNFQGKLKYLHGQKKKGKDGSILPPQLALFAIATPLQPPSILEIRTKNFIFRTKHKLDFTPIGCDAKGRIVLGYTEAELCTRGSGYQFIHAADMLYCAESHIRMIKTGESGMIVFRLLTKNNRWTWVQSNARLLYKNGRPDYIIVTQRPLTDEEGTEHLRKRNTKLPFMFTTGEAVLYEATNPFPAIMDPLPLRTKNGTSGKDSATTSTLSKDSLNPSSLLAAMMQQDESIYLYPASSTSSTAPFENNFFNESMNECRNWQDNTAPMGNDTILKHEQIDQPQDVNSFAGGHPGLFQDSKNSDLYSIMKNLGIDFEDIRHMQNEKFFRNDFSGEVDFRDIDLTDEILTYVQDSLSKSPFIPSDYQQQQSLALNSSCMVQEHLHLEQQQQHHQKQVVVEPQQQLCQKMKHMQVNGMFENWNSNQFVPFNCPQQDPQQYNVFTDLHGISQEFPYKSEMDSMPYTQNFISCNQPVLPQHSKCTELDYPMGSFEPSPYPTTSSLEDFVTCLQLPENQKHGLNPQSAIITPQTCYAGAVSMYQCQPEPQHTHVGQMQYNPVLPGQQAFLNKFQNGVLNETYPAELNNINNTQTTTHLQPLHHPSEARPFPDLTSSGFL
SENP7 block: inhibitors of human SENP7 protease. inhibition, % at 5 µM. recombinant SENP7, Z-RLRGG-aminoluciferin luminescence, 40 min. Q9BQF6. 1.5% of 330,000 active;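 active = inhibition above about 50% at the single test dose, limit read from the data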;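 also: plate controls were DMSO with enzyme for no effect and no enzyme buffer wells for full effect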
EBI2 antag: blocks human EBI2 receptor beta-arrestin signaling | P32249 | EBI2 beta-arrestin recruitment, luminescence, 7a,25-OHC stimulated | inhibition, % at 5 µM | 0.81% of 360,000 active | AID 651636; in the data active = inhibition above about 38%;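 also: enzyme fragment complementation signal reports receptor beta-arrestin coupling in cells; 0% = agonist plus DMSO wells and 100% = wells without agonist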
An asterisk follows results filed as active; · = not tested or not shown. Compounds with a hit are over-represented: about 5% of the library has one in this group of screens.

SMILES	SENP8 block-1	SENP8 block-2	SENP6 inh	AHR act	SENP7 block	EBI2 antag
CC(C)(C)C(=O)NC(=S)Nc1sc2c(c1C#N)CCCCC2	-5	14	-5	59*	-5	3
COc1ccc(C2=NN(C(=O)CCC(=O)O)C(c3ccc(Br)cc3)C2)cc1 (stereo unspecified)	-9	-46	4	0	13	-3
COc1ccc(N(CC(=O)NCc2cccnc2)S(=O)(=O)c2ccc(C)c([N+](=O)[O-])c2)cc1	7	8	3	1	6	1
Cc1nnsc1C(=O)Nc1ccc(S(=O)(=O)N2CCC(C)CC2)cc1	-4	12	-7	4	-5	5
Fc1cc(F)cc(NC(=S)Nc2ccccc2N2CCOCC2)c1	3	15	16	9	0	-8
N#C/C(=C(/O)COc1ccc(Cl)cc1)c1nc2ccccc2s1	81*	7	93*	-1	1	-11
O=C(N/N=C/c1c[nH]c2ccc(Br)cc12)c1ccncc1	-10	1	-17	74*	-3	10
O=C(CN1C2=NCCCN2c2ccccc21)c1ccc([N+](=O)[O-])cc1	4	24	28	1	11	-6
CCc1ccc(N(CC(=O)NCC2CCCO2)C(=O)CCC(=O)Nc2nccs2)cc1 (stereo unspecified)	6	-3	-1	0	4	12
O=C(N/N=C/c1ccc2c(c1)OCO2)c1cc(-c2ccccc2)nc2ccccc12	-2	-13	-5	51*	3	13
COc1cccc(CN(C)C(=O)Cc2ccc(OC)c(S(=O)(=O)N3CCOCC3)c2)c1	8	-6	8	-1	6	-14
CCCn1cc(SCC(=O)Nc2ccc3c(c2)OCO3)c2ccccc21	-10	14	7	73*	-9	0
CC(=O)N1CCN(C(=O)COc2ccc(Br)cc2)CC1	-2	29	-11	1	3	43
CC1=C(C(=O)N2CCOCC2)CC(CC(=O)NCc2cccc3ccccc23)C(=O)N1Cc1ccc(C(C)(C)C)cc1 (stereo unspecified)	·	8	·	·	·	-5
Cc1ccc(-c2nc(C#N)c(NCC3CCCO3)o2)cc1 (stereo unspecified)	1	-447	8	63*	10	2
CCN(CC)c1ccc(/C=N/NC(=O)Nc2nonc2N)cc1	-7	-391	-2	67*	5	8
CCOC(=O)C1(C)CCCCCN1C(=O)c1ccccc1F (stereo unspecified)	·	15	·	·	·	-6
CCOC(=O)c1ccc(N=Nc2c(C)c(C#N)c(O)[nH]c2=O)cc1	94*	25	92*	-2	98*	1
CCc1ccc(N(C(=O)c2csnn2)C(C(=O)NC(C)(C)CC)c2ccccn2)cc1 (stereo unspecified)	-9	5	-30	12	-9	-1
Cc1cccc(OCCNc2ncccc2[N+](=O)[O-])c1	·	18	·	·	·	5
C/C(=N\NC(=O)c1cc(C2CC2)nc2ccccc12)c1ccc(C)s1	-6	24	-4	51*	-4	-1
CC1=NN(c2ccccc2)C(=O)/C1=C\C=C1\N(C)c2ccccc2C1(C)C	6	18	-7	29	6	4
Cc1ccc(NC(=O)c2cccs2)cc1NC(=O)c1cccc(F)c1	5	-1	1	64*	5	-6
Cn1cc(CN(CCO)Cc2cccs2)c(-c2ccccc2F)n1	12	9	10	0	2	-6
Cc1ccc(N=Nc2c(C)[nH]n(-c3ccccc3)c2=O)c(C)c1	8	13	2	9	6	-4
SMILES	SENP8 block-1	SENP8 block-2	SENP6 inh	AHR act	SENP7 block	EBI2 antag
CC(C)(C)c1ccc(/C=C/C(=O)N2CCOCC2)cc1	-16	12	8	21	-10	-9
Cc1sc2nc(CSCC(=O)Nc3ccccc3C#N)[nH]c(=O)c2c1C	0	-68	-4	70*	-5	9
CC(Sc1nnc(-c2ccco2)n1C)C(=O)Nc1nccs1 (stereo unspecified)	-6	-3	1	2	4	6
O=[N+]([O-])c1ccc(O)c(/C=N/Nc2ccc(Cl)nn2)c1	27	20	54*	16	-7	77*
CCCCCn1c(=N)n(CC(O)COc2ccccc2OC)c2ccccc21 (stereo unspecified)	-6	13	-9	49*	5	0
O=C(c1ccc(NC(=S)NCc2ccc(Cl)cc2)cc1)N1CCCCC1	4	9	-11	-1	6	-6
Cc1[nH]c(N=Nc2ccccc2)nc1N=Nc1ccccc1	-6	68*	-31	10	1	6
Clc1ccccc1CSc1cnnc2ccccc12	·	9	·	·	·	14
CCOc1ccc(Nc2nc(N)c3ccccc3n2)cc1	96*	-13	96*	·	101*	6
COc1ccc(N=Nc2[nH]c3ccc(C)cc3c2O)cc1	-14	17	1	69*	7	20
COc1ccc(C(C[N+](=O)[O-])c2c(C)[nH]c3ccccc23)cc1OC (stereo unspecified)	-10	2	12	60*	-5	15
COc1ccc(-c2cn3cc(Cl)ccc3n2)cc1OC	1	-271	2	56*	6	8
Brc1ccc(-c2nc(-c3cccnc3)no2)o1	-18	-99	39	63*	26	-15
COc1ccccc1C(=O)Nc1ccc(Oc2ncnc3sc(-c4ccccc4)cc23)cc1	-5	-63	-4	80*	3	26
Cc1occc1C(=O)Nc1ccc(S(N)(=O)=O)cc1	-9	6	6	1	4	-8
COc1cccc(-c2nnc3n2N=C(c2cc(OC)ccc2OC)CS3)c1	6	-79	-7	59*	14	25
CCOc1ccccc1N(CC(=O)N1CCN(Cc2ccccc2)CC1)S(=O)(=O)c1ccccc1	·	13	·	·	·	17
COC(=O)Cc1ccc(NC(=S)Nc2cccc(C)n2)cc1	-7	15	-7	-1	-6	3
CCC(=O)N1CCC(C)(C(=O)Nc2ccc3c(c2)OCCO3)C1 (stereo unspecified)	·	27	·	·	·	-3
CCOC(=O)N1CCN(C2=C(NS(=O)(=O)c3ccccc3)C(=O)c3ccccc3C2=O)CC1	14	54*	32	1	19	0
CN(C)CCCN(C(=O)c1ccc([N+](=O)[O-])s1)c1nc2cc3c(cc2s1)OCCO3	55*	19	47	-7	5	-14
Cc1cccc(NC(=O)c2cccc(C(=O)Nc3cccc(C)n3)c2)n1	-2	12	-10	50*	5	-7
CN(Cc1ccc(OC(F)F)cc1)C(=O)c1ccc2c(=O)n3c(nc2c1)CCC3	4	-89	-5	1	-6	-18
O=C(N/N=C\c1cc(Cl)ccc1O)c1ccc(S(=O)(=O)N2CCCCC2)cc1	1	9	9	28	7	49*
CCN(c1ccccc1)S(=O)(=O)c1ccc(Oc2ccc(-n3ccnc3)cc2)nc1	-4	5	-5	59*	-2	22

Bioassay records from PubChem.
